Test results reported in the supplement of paper PMC8728848.
The sample as a whole holds a higher share of the strongest signals than the screen did.

B1: Ovorubin (Pomacea canaliculata), J7I2T6 (protein)
chain: MFVATSLLLAIATLVVRASPHNYLIMDIEPPKSVSERDILNLLSPLQVKHSFRVTGSTRLLIVIRLDAQSYEKLDEITVPGKVEVIPAVNMADTMERCGVSWPRVELTDDNVTLFESESTLTDVTKEQLKAMLIGYGEHMSGLLQAHRFEYYQAAGATPHRHFVFVNSVPDEIEVFGREGVDIWGGPGEFVVKPQYVTRI
B2: Gal 3 (Homo sapiens), P17931 (protein)
chain: MADNFSLHDALSGSGNPNPQGWPGAWGNQPAGAGGYPGASYPGAYPGQAPPGAYPGQAPPGAYHGAPGAYPGAPAPGVYPGPPSGPGAYPSSGQPSAPGAYPATGPYGAPAGPLIVPYNLPLPGGVVPRMLITILGTVKPNANSILDFQRGNDVAFHFNPRFNENNRRVIVCNTKLDNNWGREERQSVFPFESGKPFKIQVLVEPDHFKVAVNDAHLLQYNHRVKKLNEISKLGISGDIDLTSASYTMI

Tests used:
Experiment in all cases: glycan array binding signal (z-score within array); higher = stronger binding
[1] = molecular target: Fuc(a1-2)Gal(b1-3)GlcNAc(b1-3)[Gal(b1-4)GlcNAc(b1-6)]Gal(b1-4)Glc; details: glycan notation: IUPAC condensed, linker removed
Outline: (§1)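 Glycan array data were curated from 3228 arrays in the Consortium for Functional Glycomics database and kept only where the protein sequence was available. Glycan names were converted to IUPAC-condensed notation, and columns mapping to the same glycan were averaged. The binding signal is a within-array Z-score, averaged across arrays of the same protein sequence at different concentrations or buffers and across linkers. Negative Z-scores can be read as non-binding.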

[2] = molecular target: Fuc(a1-2)Gal(b1-4)GlcNAc(b1-3)Gal(b1-4)GlcNAc; details: glycan notation: IUPAC condensed, linker removed
Outline: as §1

[3] = molecular target: Fuc(a1-2)Gal(b1-4)GlcNAc6S; details: glycan notation: IUPAC condensed, linker removed
Outline: as §1

[4] = molecular target: Fuc(a1-2)Gal(b1-4)[Fuc(a1-3)]GlcNAc(b1-2)[Fuc(a1-2)Gal(b1-4)[Fuc(a1-3)]GlcNAc(b1-4)]Man(a1-3)[Fuc(a1-2)Gal(b1-4)[Fuc(a1-3)]GlcNAc(b1-2)Man(a1-6)]Man(b1-4)GlcNAc(b1-4)GlcNAc; details: glycan notation: IUPAC condensed, linker removed
Outline: as §1

[5] = molecular target: Fuc(a1-2)[Gal(a1-3)]Gal(b1-4)GlcNAc; details: glycan notation: IUPAC condensed, linker removed
Outline: as §1

[6] = molecular target: Fuc(a1-3)[Gal(b1-4)]GlcNAc(b1-2)Man(a1-3)[Fuc(a1-3)[Gal(b1-4)]GlcNAc(b1-2)Man(a1-6)]Man(b1-4)GlcNAc(b1-4)GlcNAc; details: glycan notation: IUPAC condensed, linker removed
Outline: as §1

[7] = molecular target: Fuc(a1-3)[Gal(b1-4)]GlcNAc(b1-2)Man(a1-3)[Fuc(a1-3)[Gal(b1-4)]GlcNAc(b1-2)Man(a1-6)]Man(b1-4)GlcNAc(b1-4)[Fuc(a1-6)]GlcNAc; details: glycan notation: IUPAC condensed, linker removed
Outline: as §1

[8] = molecular target: Fuc(a1-3)[Gal(b1-4)]GlcNAc(b1-6)GalNAc; details: glycan notation: IUPAC condensed, linker removed
Outline: as §1

Gal(a1-3)Gal = details: glycan notation: IUPAC condensed, linker removed
Outline: as §1

[9] = molecular target: Gal(a1-3)Gal(b1-4)GlcNAc(b1-2)Man(a1-3)[Gal(a1-3)Gal(b1-4)GlcNAc(b1-2)Man(a1-6)]Man(b1-4)GlcNAc(b1-4)GlcNAc; details: glycan notation: IUPAC condensed, linker removed
Outline: as §1

[10] = molecular target: Gal(a1-3)[Gal(a1-4)]Gal(b1-4)GlcNAc; details: glycan notation: IUPAC condensed, linker removed
Outline: as §1

Gal(a1-6)Glc = details: glycan notation: IUPAC condensed, linker removed
Outline: as §1

[11] = molecular target: Gal(b1-3)GlcNAc(b1-2)[Gal(b1-3)GlcNAc(b1-6)]Man(a1-6)[Gal(b1-3)GlcNAc(b1-2)Man(a1-3)]Man(b1-4)GlcNAc(b1-4)GlcNAc; details: glycan notation: IUPAC condensed, linker removed
Outline: as §1

[12] = molecular target: Gal(b1-3)GlcNAc(b1-3)Gal(b1-3)GlcNAc; details: glycan notation: IUPAC condensed, linker removed
Outline: as §1

[13] = molecular target: Gal(b1-3)GlcNAc(b1-3)Gal(b1-4)GlcNAc(b1-3)Gal(b1-4)GlcNAc(b1-2)[Gal(b1-3)GlcNAc(b1-3)Gal(b1-4)GlcNAc(b1-3)Gal(b1-4)GlcNAc(b1-6)]Man(a1-6)[Gal(b1-3)GlcNAc(b1-3)Gal(b1-4)GlcNAc(b1-3)Gal(b1-4)GlcNAc(b1-2)Man(a1-3)]Man(b1-4)GlcNAc(b1-4)[Fuc(a1-6)]GlcNAc; details: glycan notation: IUPAC condensed, linker removed
Outline: as §1

[14] = molecular target: Gal(b1-3)GlcNAc(b1-3)Gal(b1-4)GlcNAc(b1-6)[Gal(b1-3)GlcNAc(b1-3)]Gal(b1-4)Glc; details: glycan notation: IUPAC condensed, linker removed
Outline: as §1

[15] = molecular target: Gal(b1-3)GlcNAc(b1-6)[Gal(b1-3)]GalNAc; details: glycan notation: IUPAC condensed, linker removed
Outline: as §1

[16] = molecular target: Gal(b1-3)[Neu5Ac(b2-6)]GalNAc; details: glycan notation: IUPAC condensed, linker removed
Outline: as §1

[17] = molecular target: Gal(b1-4)GlcNAc(b1-3)Gal(b1-4)GlcNAc(b1-3)Gal(b1-4)GlcNAc(b1-2)Man(a1-3)[Gal(b1-4)GlcNAc(b1-3)Gal(b1-4)GlcNAc(b1-3)Gal(b1-4)GlcNAc(b1-2)Man(a1-6)]Man(b1-4)GlcNAc(b1-4)GlcNAc; details: glycan notation: IUPAC condensed, linker removed
Outline: as §1

[18] = molecular target: Gal(b1-4)GlcNAc(b1-3)Gal(b1-4)GlcNAc(b1-3)Gal(b1-4)GlcNAc(b1-3)Gal(b1-4)GlcNAc(b1-3)Gal(b1-4)GlcNAc(b1-2)[Gal(b1-4)GlcNAc(b1-3)Gal(b1-4)GlcNAc(b1-3)Gal(b1-4)GlcNAc(b1-3)Gal(b1-4)GlcNAc(b1-3)Gal(b1-4)GlcNAc(b1-6)]Man(a1-6)[Gal(b1-4)GlcNAc(b1-3)Gal(b1-4)GlcNAc(b1-3)Gal(b1-4)GlcNAc(b1-3)Gal(b1-4)GlcNAc(b1-3)Gal(b1-4)GlcNAc(b1-2)Man(a1-3)]Man(b1-4)GlcNAc(b1-4)[Fuc(a1-6)]GlcNAc; details: glycan notation: IUPAC condensed, linker removed
Outline: as §1

Gal(b1-4)GlcNAc6P = details: glycan notation: IUPAC condensed, linker removed
Outline: as §1

Gal3S(b1-3)GalNAc = details: glycan notation: IUPAC condensed, linker removed
Outline: as §1

Gal3S(b1-4)Glc = details: glycan notation: IUPAC condensed, linker removed
Outline: as §1

[19] = molecular target: Gal3S(b1-4)[Fuc(a1-3)]Glc6S; details: glycan notation: IUPAC condensed, linker removed
Outline: as §1

Gal3S4S(b1-4)GlcNAc = details: glycan notation: IUPAC condensed, linker removed
Outline: as §1

Gal3S6S(b1-4)GlcNAc = details: glycan notation: IUPAC condensed, linker removed
Outline: as §1

Gal6S(b1-4)Glc6S = details: glycan notation: IUPAC condensed, linker removed
Outline: as §1

[20] = molecular target: GalNAc(b1-4)GlcNAc(b1-2)Man; details: glycan notation: IUPAC condensed, linker removed
Outline: as §1

GalNAc(b1-4)GlcNAc6S = details: glycan notation: IUPAC condensed, linker removed
Outline: as §1

GlcA(b1-6)Gal = details: glycan notation: IUPAC condensed, linker removed
Outline: as §1

[21] = molecular target: Neu5Ac(a2-3)Gal(b1-4)[Fuc(a1-3)]GlcNAc(b1-6)[Neu5Ac(a2-3)Gal(b1-3)]GalNAc; details: glycan notation: IUPAC condensed, linker removed; mutation: R144S
Outline: as §1

[22] = molecular target: Neu5Ac(a2-3)GalNAc(b1-4)GlcNAc; details: glycan notation: IUPAC condensed, linker removed; mutation: R144S
Outline: as §1

Neu5Ac(a2-6)GalNAc = details: glycan notation: IUPAC condensed, linker removed; mutation: R144S
Outline: as §1

[23] = molecular target: Neu5Gc(a2-3)Gal(b1-3)GlcNAc; details: glycan notation: IUPAC condensed, linker removed; mutation: R144S
Outline: as §1

[24] = molecular target: Neu5Gc(b2-6)Gal(b1-4)GlcNAc; details: glycan notation: IUPAC condensed, linker removed; mutation: R144S
Outline: as §1

Row | Binder | glycan array binding signal (z-score) [1] | glycan array binding signal (z-score) [2] | glycan array binding signal (z-score) [3] | glycan array binding signal (z-score) [4] | glycan array binding signal (z-score) [5] | glycan array binding signal (z-score) [6] | glycan array binding signal (z-score) [7] | glycan array binding signal (z-score) [8] | glycan array binding signal (z-score) (Gal(a1-3)Gal) | glycan array binding signal (z-score) [9] | glycan array binding signal (z-score) [10] | glycan array binding signal (z-score) (Gal(a1-6)Glc) | glycan array binding signal (z-score) [11] | glycan array binding signal (z-score) [12] | glycan array binding signal (z-score) [13] | glycan array binding signal (z-score) [14] | glycan array binding signal (z-score) [15] | glycan array binding signal (z-score) [16] | glycan array binding signal (z-score) [17] | glycan array binding signal (z-score) [18] | glycan array binding signal (z-score) (Gal(b1-4)GlcNAc6P) | glycan array binding signal (z-score) (Gal3S(b1-3)GalNAc) | glycan array binding signal (z-score) (Gal3S(b1-4)Glc) | glycan array binding signal (z-score) [19] | glycan array binding signal (z-score) (Gal3S4S(b1-4)GlcNAc) | glycan array binding signal (z-score) (Gal3S6S(b1-4)GlcNAc) | glycan array binding signal (z-score) (Gal6S(b1-4)Glc6S) | glycan array binding signal (z-score) [20] | glycan array binding signal (z-score) (GalNAc(b1-4)GlcNAc6S) | glycan array binding signal (z-score) (GlcA(b1-6)Gal) | glycan array binding signal (z-score) [21] | glycan array binding signal (z-score) [22] | glycan array binding signal (z-score) (Neu5Ac(a2-6)GalNAc) | glycan array binding signal (z-score) [23] | glycan array binding signal (z-score) [24]
1 | B1 | 0.184 | 0.006 | 0.049 | 0.485 | -0.498 | 0.055 | -0.362 | 0.355 | -0.576 | 0.572 | 7.96 | -1.13 | 4.93 | -0.763 | 2.9 | -0.801 | 0.3 | -0.862 | 0.387 | 2.67 | -0.461 | 0.802 | -0.766 | 3.72 | 9.33 | 4.31 | 3.93 | -0.618 | -0.066 | -0.181 |  |  |  |  | 
2 | B2 |  |  |  |  |  |  |  |  |  |  |  |  |  |  |  |  |  |  |  |  |  |  |  |  |  |  |  |  |  |  | -0.352 | -0.363 | -0.364 | -0.363 | -0.358
